Laboratory results: PubChem BioAssay (EPA / NIEHS)
Calls of active or inactive are those of the source. Rule for the calls: active = hit-call score of the fitted dose curve at least 0.9, where 1 is the maximum; inactive = score below 0.9.

Key:
[1] = ATG_M_32_CIS: Attagene CIS-FACTORIAL HepG2 Assay for M32 Transcription Factor (Internal Marker) (AID 2282949); conditions: HepG2 Attagene cis-factorial M32 reporter, mRNA; actives raise or lower the signal;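 note: background control marker of the multiplexed CIS panel rather than a real target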
Procedure, shortened: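 Using DMSO as baseline, bidirectional curve fits were applied to reporter mRNA signals. These came from transiently transfected HepG2 cells exposed for 24 h, with RNA analysed by RT-PCR, FAM primer extension, HpaI digestion and CE.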

[2] = ATG_M_06_CIS: Attagene CIS-FACTORIAL HepG2 Assay for M06 Transcription Factor (Internal Marker) (AID 2282950); conditions: HepG2 Attagene CIS-FACTORIAL M06 internal marker reporter; actives raise or lower the signal
Procedure, shortened: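 Cells (HepG2, transiently carrying cis-driven reporter units) receive chemical for 24 h before RNA isolation. Reporter cDNA is PCR-amplified, FAM-labelled by primer extension, HpaI-digested and sized on a capillary analyser.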

[3] = target: Hypoxia-inducible factor 1-alpha (Homo sapiens) (UniProt Q16665); assay: ATG_HIF1a_CIS: Attagene CIS-FACTORIAL HepG2 Assay for human Hypoxia Inducible Factor 1 (HIF1A) (AID 2282951); conditions: HepG2 Attagene cis-factorial HIF1a reporter transcription; actives raise or lower the signal
Chain of Hypoxia-inducible factor 1-alpha (Homo sapiens) (Q16665 whole entry, looked up): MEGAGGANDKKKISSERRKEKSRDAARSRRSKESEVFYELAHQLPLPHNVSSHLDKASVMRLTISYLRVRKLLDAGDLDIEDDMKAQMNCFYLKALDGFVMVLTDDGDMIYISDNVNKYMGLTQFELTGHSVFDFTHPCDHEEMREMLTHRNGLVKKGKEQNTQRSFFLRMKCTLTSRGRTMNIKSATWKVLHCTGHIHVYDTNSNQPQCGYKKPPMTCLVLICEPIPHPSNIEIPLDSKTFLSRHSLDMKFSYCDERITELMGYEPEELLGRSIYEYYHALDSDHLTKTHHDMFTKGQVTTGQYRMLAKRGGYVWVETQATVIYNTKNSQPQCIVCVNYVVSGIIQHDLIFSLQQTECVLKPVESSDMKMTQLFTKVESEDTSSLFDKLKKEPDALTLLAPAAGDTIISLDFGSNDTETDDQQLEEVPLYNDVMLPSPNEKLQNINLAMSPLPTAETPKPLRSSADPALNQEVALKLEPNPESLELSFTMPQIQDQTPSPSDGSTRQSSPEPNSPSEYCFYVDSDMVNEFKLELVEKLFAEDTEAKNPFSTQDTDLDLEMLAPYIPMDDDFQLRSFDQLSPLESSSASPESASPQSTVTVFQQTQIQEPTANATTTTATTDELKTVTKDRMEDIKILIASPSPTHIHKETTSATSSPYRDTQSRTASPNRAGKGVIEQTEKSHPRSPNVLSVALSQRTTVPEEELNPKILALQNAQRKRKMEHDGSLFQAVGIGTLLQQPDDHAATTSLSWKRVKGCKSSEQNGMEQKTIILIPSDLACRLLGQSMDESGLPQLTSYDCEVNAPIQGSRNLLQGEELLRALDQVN
Procedure, shortened: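 Dosed 24 h, transfected HepG2 cells yielded total RNA whose reporter transcripts were RT-PCR-amplified and sized by capillary electrophoresis using fluorescent labelling; DMSO defined baseline, with gain and loss of signal both fitted.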

[4] = target: Hepatocyte nuclear factor 6 (Homo sapiens) (UniProt Q9UBC0); assay: ATG_HNF6_CIS: Attagene CIS-FACTORIAL HepG2 Assay for human Hepatocyte Nuclear Factor 6 (HNF6) (AID 2282952); conditions: HepG2 Attagene cis-factorial HNF6 reporter transcription; actives raise or lower the signal
Chain of Hepatocyte nuclear factor 6 (Homo sapiens) (Q9UBC0 whole entry, looked up, the tested form may be a part): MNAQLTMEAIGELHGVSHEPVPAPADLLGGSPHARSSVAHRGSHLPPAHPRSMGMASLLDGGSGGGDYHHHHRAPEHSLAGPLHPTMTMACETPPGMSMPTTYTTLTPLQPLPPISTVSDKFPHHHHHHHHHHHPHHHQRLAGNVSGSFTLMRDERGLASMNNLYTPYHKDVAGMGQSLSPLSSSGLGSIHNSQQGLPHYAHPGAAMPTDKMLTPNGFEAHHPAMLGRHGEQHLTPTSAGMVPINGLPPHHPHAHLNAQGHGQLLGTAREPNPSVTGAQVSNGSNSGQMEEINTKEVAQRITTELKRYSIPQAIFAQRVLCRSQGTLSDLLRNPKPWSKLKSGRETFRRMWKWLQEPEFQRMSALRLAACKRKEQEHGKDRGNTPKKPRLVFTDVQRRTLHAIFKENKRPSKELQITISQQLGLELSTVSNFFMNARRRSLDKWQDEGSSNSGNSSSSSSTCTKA
Procedure, shortened: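 Twenty-four-hour chemical treatment of reporter-transfected HepG2 cells precedes RNA isolation, DNase-treated reverse transcription and PCR of reporter sequences. Labelled fragments are sized by capillary electrophoresis and fitted bidirectionally versus DMSO.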

[5] = ATG_MRE_CIS: Attagene CIS-FACTORIAL HepG2 Assay for human Metal Responsive Element (MRE) (AID 2282954); conditions: HepG2 MRE cis-reporter transcription, Attagene multiplex; actives raise or lower the signal
Procedure, shortened: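 Multiplexed cis-reporter assay in human HepG2 liver cells, 24 h incubation with test chemical. Reporter transcripts measured by RT-PCR and capillary electrophoresis; values from bidirectional curve fitting versus DMSO.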

[6] = ATG_PBREM_CIS: Attagene CIS-FACTORIAL HepG2 Assay for human Phenobarbital-responsive Enhancer Module (PBREM) (AID 2282955); conditions: HepG2 PBREM cis-reporter, Attagene multiplexed transcription; actives raise or lower the signal
Procedure, shortened: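 Transfected liver-derived HepG2 cells exposed 24 h; PBREM reporter transcript quantified via RT-PCR and capillary electrophoresis, with activity in either direction referenced to DMSO.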

[7] = target: Paired box protein Pax-6 (Homo sapiens) (UniProt P26367); assay: ATG_Pax6_CIS: Attagene CIS-FACTORIAL HepG2 Assay for human Paired Box 6 (PAX6) (AID 2282956); conditions: HepG2 CIS-FACTORIAL PAX6 reporter transcription, RNA readout; actives raise or lower the signal
Chain of Paired box protein Pax-6 (Homo sapiens) (P26367 whole entry, looked up): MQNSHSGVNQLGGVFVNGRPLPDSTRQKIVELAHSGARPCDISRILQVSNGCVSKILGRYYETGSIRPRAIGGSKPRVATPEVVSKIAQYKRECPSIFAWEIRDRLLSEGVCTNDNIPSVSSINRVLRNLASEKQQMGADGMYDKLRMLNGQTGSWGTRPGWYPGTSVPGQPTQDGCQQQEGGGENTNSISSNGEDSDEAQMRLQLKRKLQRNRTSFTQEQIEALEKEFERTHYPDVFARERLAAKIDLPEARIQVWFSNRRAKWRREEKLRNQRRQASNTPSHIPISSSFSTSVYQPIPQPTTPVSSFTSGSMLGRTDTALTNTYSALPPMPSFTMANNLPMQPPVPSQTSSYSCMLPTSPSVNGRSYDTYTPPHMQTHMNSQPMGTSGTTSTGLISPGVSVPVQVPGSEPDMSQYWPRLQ
Procedure, shortened: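 Fluorescent RT-PCR products separated by capillary electrophoresis report PAX6-linked promoter mRNA in HepG2 cells 24 h post-dose. Curves fitted bidirectionally, DMSO as negative control.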

[8] = ATG_PXRE_CIS: Attagene CIS-FACTORIAL HepG2 Assay for human Pregnane X Receptor Element (PXRE) (AID 2282957); conditions: HepG2 Attagene CIS-FACTORIAL PXRE reporter, mRNA; actives raise or lower the signal
Procedure, shortened: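 Bidirectional activity, baselined to DMSO, derived from reporter mRNA fluorescence (RT-PCR plus capillary electrophoresis) in HepG2 cells bearing cis-promoter reporter units, 24 h exposure.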

[9] = ATG_PPRE_CIS: Attagene CIS-FACTORIAL HepG2 Assay for human Peroxisome Proliferator-activated Response Element (PPRE) (AID 2282958); conditions: HepG2 PPRE cis-element reporter, Attagene transcription factor profiling; actives raise or lower the signal
Procedure, shortened: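 Measured endpoint: PPRE-controlled reporter mRNA, detected by RT-PCR and capillary electrophoresis fluorescence, from transiently transfected HepG2 cells 24 h after dosing. Curves fitted in both directions using DMSO baseline.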

[10] = ATG_RORE_CIS: Attagene CIS-FACTORIAL HepG2 Assay for human RAR-related Orphan Receptor Element (RORE) (AID 2282959); conditions: HepG2 Attagene cis-factorial RORE reporter, mRNA; actives raise or lower the signal
Procedure, shortened: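 Transiently transfected HepG2 reporter cells were treated 24 h. Reporter transcripts were detected by RT-PCR and capillary electrophoresis, with bidirectional fitting against DMSO.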

[11] = ATG_Sox_CIS: Attagene CIS-FACTORIAL HepG2 Assay for human SRY-box transcription factor (SOX) (AID 2282960); conditions: HepG2 Attagene cis-factorial SOX reporter, mRNA; actives raise or lower the signal
Procedure, shortened: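 Gain- or loss-of-signal endpoint, fitted bidirectionally with DMSO as negative control. Based on reporter mRNA from transfected HepG2 cells harvested 24 h post-treatment and quantified via RT-PCR and capillary electrophoresis.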

[12] = target: Transcription factor Sp1 (Homo sapiens) (UniProt P08047); assay: ATG_Sp1_CIS: Attagene CIS-FACTORIAL HepG2 Assay for human Specificity Protein 1 (Sp1) (AID 2282961); conditions: HepG2 Sp1 cis-reporter transcription, actives raise or lower the signal
Chain of Transcription factor Sp1 (Homo sapiens) (P08047 whole entry, looked up, the tested form may be a part): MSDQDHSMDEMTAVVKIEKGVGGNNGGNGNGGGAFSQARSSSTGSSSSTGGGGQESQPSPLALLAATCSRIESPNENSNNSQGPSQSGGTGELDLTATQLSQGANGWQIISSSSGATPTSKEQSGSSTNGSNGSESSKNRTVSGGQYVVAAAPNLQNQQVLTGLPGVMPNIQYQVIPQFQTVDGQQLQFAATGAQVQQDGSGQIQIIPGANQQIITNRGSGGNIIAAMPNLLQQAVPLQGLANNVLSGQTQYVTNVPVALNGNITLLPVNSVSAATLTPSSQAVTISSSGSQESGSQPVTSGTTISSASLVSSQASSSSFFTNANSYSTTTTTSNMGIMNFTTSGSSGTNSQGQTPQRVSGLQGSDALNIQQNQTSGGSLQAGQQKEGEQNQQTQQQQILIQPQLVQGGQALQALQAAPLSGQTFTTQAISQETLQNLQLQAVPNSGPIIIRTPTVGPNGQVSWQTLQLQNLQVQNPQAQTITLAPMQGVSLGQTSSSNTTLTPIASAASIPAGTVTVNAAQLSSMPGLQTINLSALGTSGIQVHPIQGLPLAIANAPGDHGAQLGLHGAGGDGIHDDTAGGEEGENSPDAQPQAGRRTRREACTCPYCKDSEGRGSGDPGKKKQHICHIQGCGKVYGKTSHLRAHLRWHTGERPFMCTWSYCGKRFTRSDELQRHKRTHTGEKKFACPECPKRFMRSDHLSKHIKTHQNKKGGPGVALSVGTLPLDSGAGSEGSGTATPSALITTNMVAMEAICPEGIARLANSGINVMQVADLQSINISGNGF
Procedure, shortened: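 Endpoint reflects endogenous Sp1 transcriptional activity, not an exogenous fusion protein: HepG2 cells with transfected cis-regulated reporters, 24 h dosing, RT-PCR/capillary electrophoresis mRNA read-out, DMSO-normalised bidirectional fit.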

[13] = ATG_SREBP_CIS: Attagene CIS-FACTORIAL HepG2 Assay for human Sterol Regulatory Element Binding (SREBP) (AID 2282962); conditions: HepG2 Attagene cis-factorial SREBP reporter, mRNA; actives raise or lower the signal
Procedure, shortened: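 Endogenous factor activity is measured in HepG2 through multiplexed reporter units under cis-element control. Following a 24 h incubation, reporter transcripts are reverse-transcribed, PCR-amplified and sized by capillary electrophoresis; activity is fitted in both directions relative to DMSO.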

[14] = target: Signal transducer and activator of transcription 3 (Homo sapiens) (UniProt P40763); assay: ATG_STAT3_CIS: Attagene CIS-FACTORIAL HepG2 Assay for human Signal Transducer and Activator of Transcription 3 (STAT3) (AID 2282963); conditions: HepG2, Attagene cis-factorial STAT3 reporter transcription; actives raise or lower the signal
Chain of Signal transducer and activator of transcription 3 (Homo sapiens) (P40763 whole entry, looked up): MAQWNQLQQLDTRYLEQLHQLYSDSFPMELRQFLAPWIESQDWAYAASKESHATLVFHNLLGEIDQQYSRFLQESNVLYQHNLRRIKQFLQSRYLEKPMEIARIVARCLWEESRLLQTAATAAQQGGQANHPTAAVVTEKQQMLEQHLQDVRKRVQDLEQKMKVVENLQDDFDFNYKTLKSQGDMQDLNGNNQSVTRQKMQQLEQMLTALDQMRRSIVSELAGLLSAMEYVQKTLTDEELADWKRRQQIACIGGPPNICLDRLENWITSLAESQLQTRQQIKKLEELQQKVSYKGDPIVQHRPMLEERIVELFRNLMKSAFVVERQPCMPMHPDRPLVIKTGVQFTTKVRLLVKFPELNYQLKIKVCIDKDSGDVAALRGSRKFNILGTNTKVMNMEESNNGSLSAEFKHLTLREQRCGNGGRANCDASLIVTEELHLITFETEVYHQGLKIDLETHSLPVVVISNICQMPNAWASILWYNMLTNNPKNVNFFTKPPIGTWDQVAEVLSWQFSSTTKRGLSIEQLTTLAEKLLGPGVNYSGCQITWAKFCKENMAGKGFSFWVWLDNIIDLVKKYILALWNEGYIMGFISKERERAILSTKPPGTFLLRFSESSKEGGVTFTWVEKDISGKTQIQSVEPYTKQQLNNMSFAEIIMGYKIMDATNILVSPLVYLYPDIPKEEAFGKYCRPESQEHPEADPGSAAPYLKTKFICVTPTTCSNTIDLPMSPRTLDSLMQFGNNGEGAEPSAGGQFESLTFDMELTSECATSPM
Procedure, shortened: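 Cis-factorial format: endogenous transcription factors in HepG2 drive transfected reporter units. After 24 h treatment, reporter RNA was reverse-transcribed, amplified, FAM-labelled and HpaI-digested before CE analysis; activity scored in both directions against DMSO.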

[15] = ATG_TA_CIS: Attagene CIS-FACTORIAL HepG2 Assay for human TA Basal Promoter (AID 2282964); conditions: HepG2 Attagene CIS-factorial TA basal promoter reporter; actives raise or lower the signal
Procedure, shortened: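 Background internal-marker endpoint from a 52-component HepG2 cis-reporter panel. Cells treated 24 h; reporter transcripts quantified via RT-PCR and CE fluorescence against DMSO baseline.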

[16] = ATG_TCF_b_cat_CIS: Attagene CIS-FACTORIAL HepG2 Assay for human T-Cell-Factor with beta-catenin (TCF/b-cat) (AID 2282965); conditions: HepG2 TCF/beta-catenin cis-reporter transcription, actives raise or lower the signal
Procedure, shortened: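 Measured: reporter mRNA in HepG2 transiently transfected with cis-promoter reporter units, 24 h after chemical addition. Fitting was bidirectional, DMSO as negative control.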

[17] = ATG_TAL_CIS: Attagene CIS-FACTORIAL HepG2 Assay for human TAL Basal Promoter (AID 2282966); conditions: HepG2 Attagene cis-factorial TAL promoter reporter; actives raise or lower the signal;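 note: background control endpoint measuring basal TAL promoter reporter mRNA not a specific factor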
Procedure, shortened: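 Human hepatoma HepG2 cells, transfected with promoter-regulated reporter units, were treated 24 h. Reporter transcript levels, measured through RT-PCR and capillary electrophoresis, were fitted for gain or loss relative to DMSO.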

[18] = ATG_TGFb_CIS: Attagene CIS-FACTORIAL HepG2 Assay for human Transforming Growth Factor (TGF) (AID 2282967); conditions: HepG2 Attagene CIS TGFb reporter, mRNA transcription; actives raise or lower the signal
Procedure, shortened: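 Liver HepG2 line, cis-factorial reporter panel, 24 h dosing. Quantitation: RT-PCR products labeled with 6-FAM, cut with HpaI, resolved by capillary electrophoresis; DMSO-referenced bidirectional analysis.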

[19] = ATG_VDRE_CIS: Attagene CIS-FACTORIAL HepG2 Assay for human Vitamin D Receptor Element (VDRE) (AID 2282968); conditions: HepG2 VDRE cis-reporter transcription, actives raise or lower the signal
Procedure, shortened: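 Measures endogenous factor activity through cis-element-driven reporter transcripts in transiently transfected HepG2. Cells are treated 24 h; reporter mRNA is quantified by RT-PCR and capillary electrophoresis; fitting is bidirectional.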

[20] = target: Heat shock factor protein 1 (Homo sapiens) (UniProt Q00613); assay: ATG_HSE_CIS: Attagene CIS-FACTORIAL HepG2 Assay for human Heat Shock Transcription Factor 1 (HSE) (AID 2282953); conditions: HepG2 HSE cis-reporter, Attagene RNA transcription; actives raise or lower the signal
Chain of Heat shock factor protein 1 (Homo sapiens) (Q00613 whole entry, looked up): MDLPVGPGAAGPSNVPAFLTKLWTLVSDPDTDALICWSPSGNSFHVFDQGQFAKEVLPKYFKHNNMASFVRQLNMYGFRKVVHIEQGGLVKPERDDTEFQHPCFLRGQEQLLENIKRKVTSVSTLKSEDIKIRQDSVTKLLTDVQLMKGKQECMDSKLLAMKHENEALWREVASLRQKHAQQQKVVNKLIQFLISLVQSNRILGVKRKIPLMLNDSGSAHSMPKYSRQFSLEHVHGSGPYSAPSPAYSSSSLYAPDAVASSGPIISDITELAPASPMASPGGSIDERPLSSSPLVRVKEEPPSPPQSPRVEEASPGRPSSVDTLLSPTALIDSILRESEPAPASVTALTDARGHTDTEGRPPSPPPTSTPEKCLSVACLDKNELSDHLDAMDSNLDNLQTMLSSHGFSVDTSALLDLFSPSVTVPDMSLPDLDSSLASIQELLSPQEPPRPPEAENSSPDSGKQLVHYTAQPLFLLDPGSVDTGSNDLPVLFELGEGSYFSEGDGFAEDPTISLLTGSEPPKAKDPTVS
Procedure, shortened: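 Liver-derived HepG2 cells carry transiently introduced multiple reporter units governed by cis promoters. Reporter RNA measured 24 h post-dose through reverse transcription, PCR amplification, fluorescent labelling and capillary electrophoresis, normalised to DMSO.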

Measured: AC50

C=CC(=O)OCCC(F)(F)C(F)(F)C(F)(F)C(F)(F)C(F)(F)C(F)(F)C(F)(F)C(F)(F)F
inactive: [1] | [2] | [3] | [4] | [5] | [6] | [7] | [8] | [9] | [10] | [11] | [12] | [13] | [14] | [15] | [16] | [17] | [18] | [19]

C/C=C/C(=O)C1=C(C)CCCC1(C)C
active: [4] 65.5 µM | [20] 63.7 µM | [5] 36.5 µM | [8] 2.03 µM | [11] 46.1 µM | [12] 35.4 µM | [13] 44.9 µM | [16] 62.7 µM | [19] 7.43 µM
inactive: [1] | [2] | [3] | [6] | [14] | [15] | [17] | [18]

O=C(O)CCC(F)(F)C(F)(F)C(F)(F)C(F)(F)C(F)(F)C(F)(F)F
inactive: [1] | [2] | [3] | [4] | [5] | [6] | [7] | [8] | [9] | [10] | [11] | [12] | [13] | [14] | [15] | [16] | [17] | [18] | [19]

OCCN1CN(CCO)CN(CCO)C1
active: [20] 178 µM | [5] 165 µM | [8] 30 µM | [11] 150 µM | [12] 144 µM
inactive: [1] | [2] | [3] | [4] | [6] | [10] | [14] | [15] | [16] | [18] | [19]

Cc1cncc(C)c1
inactive: [1] | [2] | [3] | [4] | [5] | [6] | [7] | [8] | [9] | [10] | [11] | [12] | [13] | [14] | [15] | [16] | [17] | [18] | [19]

O=C(O)CN(CCCN(CC(=O)O)CC(=O)O)CC(=O)O
inactive: [1] | [2] | [3] | [4] | [20] | [5] | [6] | [9] | [12] | [13] | [14] | [15] | [16] | [18] | [19]

Nc1ccc(O)c(C(=O)O)c1
inactive: [1] | [2] | [3] | [4] | [5] | [6] | [7] | [8] | [9] | [10] | [11] | [12] | [13] | [14] | [15] | [16] | [17] | [18] | [19]
